# Test results: PubChem BioAssay AID463173 (ICCB-Longwood Screening Facility, Harvard Medical School, 2010)
# Among all 52,000 compounds or so, about 4,300 (8.3%) were called active. The entries come from a sample that favours actives as a whole. A number with no mark means an inactive call. Rule as the data show it: active = survival mostly below about 52% (no sharp cut-off); inactive = mostly above about 56%.
# System: DeltatarO mutant
# Assay: S. aureus survival, RN4220 and DeltatarO strains – OD600, teichoic acid synthesis inhibitors, primary screen (AID 463173)
# Settings: S. aureus RN4220 wild type/DeltatarO growth, OD600, 18 h, hits give low values, screened at 18.75 µg/mL (by protocol)
row,SMILES,survival
1,CCOC(=O)c1c(C)oc2nc(C)nc(Nc3cccc(OC)c3)c12,78%
2,O=c1c2sc3ccccc3c2n(Cc2ccc(Cl)cc2)c(=O)n1Cc1ccco1,83%
3,NNc1nc(N2CCOCC2)nc(N2CCOCC2)n1,76%
4,Cc1ccc2nc(NC(=O)CSc3[nH]c(=O)ncc3C)sc2c1,102%
5,Cc1ccc(Sc2c(C)nn(C(=O)COc3ccccc3)c2C)cc1,25% (active)
6,Cc1cc(C)cc(NC(=O)c2cc3c(=O)n(Cc4ccco4)ccc3nc2C)c1,73%
7,Cc1ccc(C(C)C)cc1S(=O)(=O)Nc1ccccn1,101%
8,COc1ccccc1CNC(=O)c1ccc2c(c1)N(Cc1cc(C)ccc1C)C(=O)c1ccccc1S2,68%
9,CCCC(c1nnnn1CC1CCCO1)N(Cc1cccs1)Cc1cc2ccc(C)c(C)c2[nH]c1=O (stereo unspecified),71%
10,CC(=O)N1c2ccccc2C(C)(c2ccc(C)cc2)CC1(C)C (stereo unspecified),-4% (active)
11,COc1ccc(CC(=O)Nc2ccc3nc(N4CCCCC4)cc(C)c3c2)cc1,51% (active)
12,CCOc1cc(C2Nc3ccccc3-c3nnc(SCc4ccccc4)nc3O2)ccc1OC (stereo unspecified),45% (active)
13,Cc1ccc(-c2ccc(=O)n(CC(=O)Nc3cccc(C#N)c3)n2)cc1,112%
14,COc1cccc2cc(C(=O)NCCc3c(C)[nH]c4ccc(F)cc34)c(=O)oc12,53%
15,COc1ccc(OC)c(NC(=O)Nc2c(C)n(C)n(-c3ccccc3)c2=O)c1,88%
16,COc1ccc(-c2cc(C(=O)Nc3c(C)nn(Cc4ccccc4C)c3C)no2)cc1,51%
17,Cc1ccccc1C(=O)N1CCC(c2nc3ccccc3s2)CC1,75%
18,CCOC(=O)c1cnc(SC2CCc3ccccc3C2=O)nc1N (stereo unspecified),79%
19,CCOc1ccccc1CNC(=O)c1ccc2c(c1)sc1nc(-c3ccccc3)cn12,67%
20,O=C1C2C(C(=O)N1CC1CCCO1)C1C=CC2C12CC2 (stereo unspecified),80%
21,CCCSc1ncc(Cl)c(C(=O)Nc2sc(C(C)=O)c(C)c2C(=O)OCC)n1,51%
22,Cc1ccccc1NC(=O)Cn1c(=O)n(Cc2ccccc2)c(=O)c2sc3ccccc3c21,65%
23,CCN1CCCC1CNC(=O)Nc1c[nH]c2ccc(C)cc2c1=O (stereo unspecified),102%

row,SMILES,survival
1,Cc1c(-c2nsc(NC(=O)c3cccs3)n2)nnn1-c1ccc(Br)cc1,77%
2,Cc1cc(C)c2nc(NC(=O)c3ccc(S(=O)(=O)N4CCc5ccccc54)cc3)sc2c1,83%
3,COc1ccc(-c2nc(SCC(=O)N3CCN(c4ccc(F)cc4)CC3)n[nH]2)cc1,88%
4,CC(C)CC(=O)Nc1ccc(Cl)c(-c2nc3ccccc3[nH]2)c1,39% (active)
5,O=C(CSc1nnc(-c2ccc(Cl)cc2)o1)Nc1ccc(F)cc1,69%
6,O=c1c2cc3c(cc2n(Cc2cccc(Cl)c2)c(=O)n1Cc1nc(-c2ccccc2)no1)OCO3,61%
7,COc1ccc(NC(=O)c2cc(C)nc3c2c(C)nn3-c2cccc(Cl)c2C)c(OC)c1,88%
8,COc1cccc(/C=C/c2nc(C#N)c(NCCc3ccc(OC)c(OC)c3)o2)c1,41% (active)
9,COc1ccc(-c2onc(C)c2C)cc1S(=O)(=O)NC1CCCCC1,72%
10,CCn1c(CNC(=O)C23CC4CC(CC(C4)C2)C3)nnc1SCC(=O)Nc1ccc(C)cc1,60%
11,COc1ccc(CNC(=O)c2nc(SCc3ccccc3F)ncc2Cl)cc1,81%
12,Cc1ccc(C(=O)Nc2nc(-c3nnn(-c4cccc(Cl)c4C)c3C)ns2)cc1C,124%
13,COc1ccc2c(c1)c1c(c(=O)n(CCc3ccccc3)c(=O)n1Cc1ccccc1)n2C,90%
14,COc1ccc(-c2cc(C(=O)N3CCN(c4ccc(F)cc4)CC3)no2)cc1OC,57%
15,CCOc1ccc(S(=O)(=O)Nc2cc3c(C(=O)OCc4ccccc4)c(C)oc3c3ccccc23)cc1,94%
16,CCc1ccc(-n2nc(CO)c(C(=O)NCCCc3ccccc3)n2)cc1,95%
17,COc1ccccc1C(=O)Nc1c(C(=O)c2ccccc2)oc2ccccc12,-1% (active)
18,O=C(Cn1ncc2ccsc2c1=O)N1CCN(c2ccc(Cl)cc2)CC1,78%
19,Cc1ccc(N2CCN(C(=O)c3cn(C)c4ccc(S(=O)(=O)N(C)C5CCCCC5)cc4c3=O)CC2C)cc1 (stereo unspecified),91%
20,O=C(CSc1nc2ccccc2nc1Cc1ccccc1)Nc1ccc2c(c1)OCO2,75%
21,COC(=O)CCNC(=O)NC(CCC(C)C)c1c(-n2cccc2)sc2c1CCN(C)C2 (stereo unspecified),75%
22,CCOc1ccc(NC(=O)N(Cc2c[nH]c3ccccc23)C2CCCCC2)cc1,74%
23,CC(C)Oc1ccc(C2CC(=O)N(C)C2=O)cc1 (stereo unspecified),82%

row,SMILES,survival
1,Cc1ccccc1NC(=O)CSc1nc2nccnc2c(=O)n1CCc1c[nH]c2ccccc12,40% (active)
2,CCOc1ccc2c(c1)c(=O)c(S(=O)(=O)c1ccc(F)cc1)cn2CC(=O)Nc1ccccc1C,96%
3,COc1ccccc1-c1cc(C(F)(F)F)nc(S(=O)(=O)CCCC(=O)Nc2cc(OC)c(OC)c(OC)c2)n1,134%
4,O=C(CSc1nnc(NC(=O)Nc2ccccc2)s1)Nc1cccc(F)c1,73%
5,CCOC(=O)c1c(NC(=O)CCCOc2ccc(C(C)(C)C)cc2)sc2c1CCCC2,14% (active)
6,CCCN(CCC)C(=O)CSc1nnc2cc(C)c3ccccc3n12,76%
7,Nc1c(-c2nc(-c3ccc(F)cc3)cs2)c2ccccn2c1C(=O)c1ccc2c(c1)OCO2,89%
8,Clc1cccc(CNc2ncnc3c2nc2n3CCCC2)c1,88%
9,Cc1ccc(C)c(NC(=O)Cn2c(=O)n(Cc3ccccc3)c(=O)c3oc4ccccc4c32)c1,62%
10,O=c1c2cn[nH]c2nc(SCc2c(F)cccc2F)n1-c1ccc(Cl)cc1,91%
11,Cc1cccc(C(=O)N2CCCCC2CCN2CCCCC2)c1 (stereo unspecified),80%
12,CNC(=O)C1CCC(Cn2c(=O)c3sccc3n(Cc3cc(C)ccc3C)c2=O)CC1 (stereo unspecified),47% (active)
13,CC(C)(C)C(=O)NCCc1nc2ccccc2n1CCCCOc1ccc(Cl)cc1,18% (active)
14,COc1cc(C2c3c(oc4ccccc4c3=O)C(=O)N2c2nnc(C(C)C)s2)cc(OC)c1OC (stereo unspecified),63%
15,O=C(CS(=O)(=O)c1nc(-c2ccc(Cl)cc2)cn1-c1ccccc1)Nc1ccc(F)cc1F,50% (active)
16,COc1cc(CN(C(=O)c2oc3ccccc3c2C)C2CCS(=O)(=O)C2)cc(OC)c1OC (stereo unspecified),55%
17,CCc1ccc(NC(=O)C(=O)NCC(c2cccnc2)N2CCc3ccccc3C2)cc1 (stereo unspecified),64%
18,Cc1ccc(NC(=O)Nc2cc3c(cc2N2CCCCC2)n(C)c(=O)n3C)cc1Cl,99%
19,COc1ccccc1Nc1nn2c(=O)c3ccc(C(=O)N4CCC(C)CC4)cc3nc2s1,52% (active)
20,CCOC(=O)C1=CN(O)/C(=C\N=O)C=C1,78%
21,COc1ccc(S(=O)(=O)N(CCc2ccccc2)CC(=O)Nc2cc(C)ccc2C)cc1,48%
22,COc1ccccc1NC(=O)Cn1c(=O)n(-c2ccc(C)cc2)c(=O)c2ccc(C(=O)NCc3ccco3)cc21,79%
23,Cc1nnc(NC(=O)CSc2nc3c([nH]c4ccccc43)c(=O)n2-c2ccc(Cl)cc2)s1,73%

row,SMILES,survival
1,CCOc1ccc(NC(=O)Cn2ncc3c2-c2cc(C)ccc2OC3)cc1,73%
2,Cc1cccc(OCc2nc(CC(=O)Nc3ccc(C)cc3C)cs2)c1,79%
3,O=C1C2C3c4ccccc4C(c4ccccc43)C2C(=O)N1CN1CCOCC1 (stereo unspecified),78%
4,Cc1oc2ncnc(N3CCOCC3)c2c1C(=O)N1CCN(c2cccc(C(F)(F)F)c2)CC1,-5% (active)
5,CC(C)Cc1nn2c(=O)cc(COC(=O)c3ccc4c(c3)OCO4)nc2s1,73%
6,COC(=O)c1sc(N2C(=O)c3oc4ccccc4c(=O)c3C2c2ccc(O)cc2)nc1C (stereo unspecified),121%
7,COc1ccc(NC(=O)N2CCc3c(sc4c3CCCC4)C2c2ccccc2OC)cc1 (stereo unspecified),54% (active)
8,Cc1ccc(S(=O)(=O)CCC(=O)N2CCN(c3nc4c(C)c(C)ccc4s3)CC2)cc1,92%
9,CCc1ccccc1NC(=O)c1ccc2c(c1)N(Cc1cc(C)ccc1C)C(=O)c1ccccc1S2(=O)=O,84%
10,N#Cc1c(/N=C/c2cccnc2)sc2c1CCC2,100%
11,Cc1cccc(C)c1-n1ncc(C(=O)NCCN2CCN(C)CC2)c1C1CCN(C(=O)OC(C)(C)C)CC1,8% (active)
12,CSc1cccc(NC(=O)Cn2nc(C)c3sc4ccccc4c3c2=O)c1,83%
13,Cc1ccc(S(=O)(=O)N2CCc3cc(C(=O)Nc4c(F)cccc4F)ccc32)cc1,64%
14,CCOC(=O)c1ccc(N2C(=O)c3n[nH]c(-c4ccco4)c3C2c2ccc(O)c(OC)c2)cc1 (stereo unspecified),118%
15,COc1ccc(C)cc1Nc1nc2ccccc2c2nnc(C)n12,135%
16,COc1cc(OC)cc(C(=O)NCC(c2cccs2)S(=O)(=O)c2ccc(F)c(C)c2)c1 (stereo unspecified),100%
17,CCc1cccc(OCC(=O)Nc2ccc(S(=O)(=O)Nc3ncccn3)cc2)c1,43% (active)
18,Cn1c(=O)oc2cc(S(=O)(=O)CCC(=O)NCc3ccccc3)ccc21,77%
19,Cc1nn(-c2ccccc2)c(OC(=O)c2ccc(Cl)cc2)c1S(=O)(=O)c1ccccc1,79%
20,Cc1ccc(CNC(=O)c2ccc3c(c2)N(Cc2ccccc2Cl)C(=O)CS3)cc1,50%
21,Cc1ccc(NC(=O)Cn2nnc(C(=O)NCCc3ccccc3)c2N)cc1,87%
22,O=C(CNCC1CCCO1)NCc1ccco1 (stereo unspecified),97%
